# The supplement of paper PMC12632987
# T1: USP38, Q8NB14
# T1 chain: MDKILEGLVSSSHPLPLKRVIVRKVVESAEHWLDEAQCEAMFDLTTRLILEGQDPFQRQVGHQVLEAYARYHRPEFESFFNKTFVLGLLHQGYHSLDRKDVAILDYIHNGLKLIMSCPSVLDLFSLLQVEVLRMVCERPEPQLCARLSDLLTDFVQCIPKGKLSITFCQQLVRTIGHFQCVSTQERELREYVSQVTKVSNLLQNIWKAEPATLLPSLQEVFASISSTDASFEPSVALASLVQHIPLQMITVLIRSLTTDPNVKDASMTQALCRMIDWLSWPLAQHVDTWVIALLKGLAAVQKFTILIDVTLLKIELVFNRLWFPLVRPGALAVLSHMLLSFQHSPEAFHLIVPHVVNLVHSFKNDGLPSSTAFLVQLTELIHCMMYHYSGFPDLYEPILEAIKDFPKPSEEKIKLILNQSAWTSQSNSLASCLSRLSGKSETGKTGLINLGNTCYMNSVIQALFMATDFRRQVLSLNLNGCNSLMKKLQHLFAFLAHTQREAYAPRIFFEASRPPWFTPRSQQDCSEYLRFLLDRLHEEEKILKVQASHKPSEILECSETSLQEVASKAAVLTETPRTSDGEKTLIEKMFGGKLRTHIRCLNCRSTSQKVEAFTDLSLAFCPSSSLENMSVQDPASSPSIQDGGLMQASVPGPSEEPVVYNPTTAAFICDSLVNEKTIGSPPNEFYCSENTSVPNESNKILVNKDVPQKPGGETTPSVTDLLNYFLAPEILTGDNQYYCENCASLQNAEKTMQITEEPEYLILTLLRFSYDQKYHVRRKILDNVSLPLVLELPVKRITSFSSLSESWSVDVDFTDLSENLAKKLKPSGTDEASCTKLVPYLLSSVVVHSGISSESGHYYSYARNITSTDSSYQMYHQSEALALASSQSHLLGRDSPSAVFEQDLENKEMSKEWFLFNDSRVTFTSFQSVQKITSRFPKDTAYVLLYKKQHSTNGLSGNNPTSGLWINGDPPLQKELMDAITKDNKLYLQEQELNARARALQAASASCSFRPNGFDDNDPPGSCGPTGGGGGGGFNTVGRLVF
# Biological target: T1, USP38, Q8NB14
# Experiment: median log2 fold change of GCK-ALFA target abundance (FLAG IP / Myc IP barcode read proportion) (log2 ratio); each designed protein is fused to an ALFA-tag nanobody in HEK293 cells to bring the named protein to FLAG-tagged glucokinase (GCK); Myc marks an untargeted standard; higher = target protein stabilised (more abundant)
# Details: target protein: 3xFLAG-MCP-GCK-ALFA reporter; HEK293 landing pad (RPLP)
# In short: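 Binders fused to an ALFA nanobody were recombined as a library into HEK293 landing-pad cells, which were induced with 2 μg mL^−1 doxycycline and then transfected to express a FLAG-tagged target and a Myc-tagged standard. After 48 h, circular RNA barcodes recovered by anti-FLAG and anti-Myc immunoprecipitation of lysates were reverse transcribed, amplified and sequenced. Each binder's target abundance is the median log2 ratio of FLAG to Myc barcode read proportions, from barcodes present at ≥10^−7 in both replicates, binders carrying ≥3 barcodes per replicate, a 10^−6 pseudocount and pooled replicates.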
row,Binder,median log2 fold change
1,usp_38_diff_out_18_28_370 (protein) SEEERERLEERLAALKAELDALIDRATAAATAALEAHPDDAEVWALIDALFDALGAAAAALNEARRLLREGGDLEEVERLLEQAEAHLAQARALLAQLEA,0.0316
2,usp_38_diff_out_18_28_373 (protein) SEEEREELKKRLEELEKRLDELIDRYVELANRVYEEHPDDEEKLRLLDEAADALGEAAYHLREARRLLREGGPPEEVKKELEKAEEALKKAEELLKELEE,0.0573
3,usp_38_diff_out_18_28_372 (protein) SAAERAALEARLAALEAELNALIDEFVELAERVYEERADDEEALALLDRAWDALGAAAAALNRARELLREGGPAAEVQAQLDAAEAALAEAKALLAELKA,-0.142
4,usp_38_diff_out_18_28_367 (protein) SAAARAAAEARLAALTAELDELIDEATAEATAALTAHPDDAAVWALVDALFDALGAAAAALNRARELLREGGPLEEVEAALAQAEAELARARELLAQLRA,0.0424
5,usp_38_diff_out_18_14_348 (protein) SEELYEQELSNLKSLTEEVKKNTERLKKIVEKLKDDPESALSLLETREQALKGVIKYAEEVAKEAKKEGREELLKAAEELIKAAKEALAEAKKLREELLA,-0.156
6,usp_38_diff_out_18_28_365 (protein) SEEERRELERRLEELTRRLDELIDEATEAATEALTAHPDDEEVWELVDRLFDALGAAAAALNRARELLREGGPLEEVEEELEEAERHLREAERLLEELRE,0.239
7,usp_38_diff_out_18_14_353 (protein) SEELREQLLSNLKTLKEEVRENRERTKRIVARLRDDPESARSLLESRIQAFKGVIKFAEELEKEAKEEGDEELLAAAKELKKEAEEALKELEALLAELDA,-0.0535
8,usp_38_diff_out_18_28_360 (protein) MEERREELEKRLKELKAELDKLITEATAAITEALEAHPDDEEVWALVDKLWDALGKAAAAINEARELLREGGDLEEVEKLLKEAEKHLKKAKELLAELKA,0.282
9,usp_38_diff_out_18_28_378 (protein) AAAERAALEAELAALRAELDALIDEATEAATRALEAHPDDEEVWALVDELFDTLGAAAAALNEARRLLKEGGDLAEVKAALAAARDALARARELLAELKA,-0.0434
10,usp_38_diff_out_18_14_357 (protein) SEAELEAQREYLEAFLEAAEIVNEEAERIIEREREKRILSADRLALMLGGLRALAEEAEEKLREARELGFEELAERLEEALERLEENAERFEALLAERRA,-0.477
11,usp_38_diff_out_18_14_349 (protein) SEELREQTLSNLKSLKKEVEEVTERTERIVEKLRGDPEAARALLDTRIQALEGVIKYAEEVLKEAEEEGWEEVAKAAKELIEAAKEAKKRAEELRKELEE,-0.113
12,usp_38_diff_out_18_28_379 (protein) EEARREELERRLEELRRRLDELIDEATEAATEALTAHPDDEEVWELVDELFDTLGRAAAALERARRLLREGGPLEEVERALEEAERHLEEAEELLEELEE,-0.355
13,usp_38_diff_out_18_28_369 (protein) SAAERAALEAELAALTARLDALIDEATAEATRRLTEHPDDEEVWELVDELFDALGAAAAALREARELLREGGPLAEVQAALDRARAALARAEALLAELKA,0.292
14,usp_38_diff_out_18_14_347 (protein) EEELAEQLKSNFESLTKEVEENTKRTKKIIEKLKDDKESAISLLETRIQALDGVITYAKEEKKEAEEKGFEELKAAAEKLIDAATKAKEELEKLLKELKK,0.152
15,usp_38_diff_out_18_159_359 (protein) DEELLAELDKEILRDYSTSLAEEAKEKAKKAKDPEVKKLWAEVAKTAKYAAENLDNPEALAQAAKELTALTEELKKKGALNDREELQLQGLITLLNRVAA,0.289
16,usp_38_diff_out_18_28_368 (protein) SEEERRELERRLEELTKRLDELIDEATAESTRALTAHPDDEAVWALVDALFDALGAAAAALNRARELLREGGPLEEVQKELDRAEAALKEAEALLAELKA,0.199

row,Binder,median log2 fold change
1,usp_38_diff_out_18_28_376 (protein) SAAERARLEAELAALRAELDALIDEATATATEALEAHPDSEEVWALIDALFDALGAAAAALEEARRLLRAGGPLAEVQALLDRAREHLRRARELLAELKA,-0.0614
2,usp_38_diff_out_18_28_363 (protein) EEERRRRLEAELEALRARLDALITEATAAITEALTAHPDDEEVWRLVDELLDALGRAAAALEEARRLLREGGPLEEVERLLREAERELERAERLLEELKA,-0.0876
3,usp_38_diff_out_18_14_356 (protein) SEEEREATRLFIEARLAAAELVNADADKIIAYEKKHKNRSADTIEMMRGGLAAMAAELEEDLKLAKELGDEELAARLAAAQAELKARAAEFDALLAEKKA,-0.0299
4,usp_38_diff_out_18_28_361 (protein) MEEERRELEEELRRLEEELERLITEATEAITRALTAHPDDEEVWKLVDELWDALGKAAAAINEARELLREGGPLEEVKAKLDEARKYLKEAKKLLEELKK,0.017
5,usp_38_diff_out_18_28_371 (protein) SAAERAALEARLAALEAELDALIDELVELAKEVYEEHADDEEKLALLDAAWDALGRAAGLLRRARELLREGGDPAEVAALLDAAEAALAEAKALLAELKK,-0.371
6,usp_38_diff_out_18_28_375 (protein) SAATRAALEAELAALEARLDALIDEYVALANRVYEEHPDDAEALALLDAAADALGAAAAALAEARRLLRAGGDPAEVRARLAEARAALAEAEALLAQLKA,-0.238
7,usp_38_diff_out_18_14_350 (protein) SEELEKQKLSNLKSLKEEVKKNTERLKKIVEKLKDDPESALSLLDTRIQALEGVIKYAEEVLKEAEEKGWEELAKAAKELIKEAEKAKKEAKELKKKLLE,-0.185
8,usp_38_diff_out_18_14_354 (protein) SEELREQTLSNLETLTADVEANTARLRRVVAALKDDPASARALLETRAQAMEGVIEYAERLEREAEEEGDEELLEAARRLRATAEAALAEIQALLAELDA,-0.0379
9,usp_38_diff_out_18_28_366 (protein) SMEEREKLEKELEELKKELDALIDEATALATEALTAHPDDEEVWALVDELFDSLGKAAAHLNRARELLREGGPLEEVEKELKEAKEHLEKAKELLAKLKA,-0.062
10,usp_38_diff_out_18_28_362 (protein) AAAERARLEARLRALGARLDALITDATAAVTAALTAHPDDAAVWALVDALWDALGKAAAAVNEARELLRAGGPAEEVERALEAAEAALAEAQALLAQLRA,-0.0207
11,usp_38_diff_out_18_28_364 (protein) SAAERAALEAELKALTAELDALIDEATEVATEKLTEHPDDEEVWELVDKLFDALGAAAAALNKARELLREGGPLEEVKKQLAKAKEALAEAKKLLEELKK,0.391
12,usp_38_diff_out_18_14_351 (protein) EEELREQLLSNLKSLTKEVKENTERTKKIVEKLKDDPESASSLLDTRIQALEGVIKYAEEVLREAKEKGWEELAEAAKELIKEAKKAKEELKKLKEALKA,-0.345
13,usp_38_diff_out_18_28_377 (protein) MEEERERLERELEELRERLDELIDEATEASLKKLEEEPDSEEVWELIDRLFDALGAAAAALREARELLKAGGPLEEVQRLLEEARRHLEEAERLLEELKE,-0.388
14,usp_38_diff_out_18_14_352 (protein) EEELREQLLSNLRSLTEEVRRNTERLKRIVEKLRDDPESALALLETRRQALEGVIRYAREVLREARERGWEELAEAAEELIRAAEEALEEAKRLEEELKK,-0.239
15,usp_38_diff_out_18_28_374 (protein) SEEEREELERRLRELEERLDELIDEYVELAERVYLEHPDDAEKLALLDAAADALGAAAYHLREARRLLREGGDPEEVERELEKAEEALEEAERLLEELKA,-0.302
16,usp_38_diff_out_18_159_358 (protein) DAELLHQLNLELLKAHLKSWAENAEKKAKKTKTEVAKKVAELAKKALELFEKDPNSKEALKEILELAKEALELIKSDPSFNDRDKTSAAGLVVLAQEVLA,0.093
